This is a sample that favours compounds with a hit; in the whole collection about 2.9% have one here.
PLCg1 inh: blocks human PLC-gamma1 enzyme activity. P19174. purified PLC-gamma1, fluorogenic substrate, fluorescence. inhibition, % at 12.2 µM. actives 0.84% (n = 370,000). AID 720700; in the data active = inhibition above about 9.5%
Target sequence (P19174 whole entry, looked up): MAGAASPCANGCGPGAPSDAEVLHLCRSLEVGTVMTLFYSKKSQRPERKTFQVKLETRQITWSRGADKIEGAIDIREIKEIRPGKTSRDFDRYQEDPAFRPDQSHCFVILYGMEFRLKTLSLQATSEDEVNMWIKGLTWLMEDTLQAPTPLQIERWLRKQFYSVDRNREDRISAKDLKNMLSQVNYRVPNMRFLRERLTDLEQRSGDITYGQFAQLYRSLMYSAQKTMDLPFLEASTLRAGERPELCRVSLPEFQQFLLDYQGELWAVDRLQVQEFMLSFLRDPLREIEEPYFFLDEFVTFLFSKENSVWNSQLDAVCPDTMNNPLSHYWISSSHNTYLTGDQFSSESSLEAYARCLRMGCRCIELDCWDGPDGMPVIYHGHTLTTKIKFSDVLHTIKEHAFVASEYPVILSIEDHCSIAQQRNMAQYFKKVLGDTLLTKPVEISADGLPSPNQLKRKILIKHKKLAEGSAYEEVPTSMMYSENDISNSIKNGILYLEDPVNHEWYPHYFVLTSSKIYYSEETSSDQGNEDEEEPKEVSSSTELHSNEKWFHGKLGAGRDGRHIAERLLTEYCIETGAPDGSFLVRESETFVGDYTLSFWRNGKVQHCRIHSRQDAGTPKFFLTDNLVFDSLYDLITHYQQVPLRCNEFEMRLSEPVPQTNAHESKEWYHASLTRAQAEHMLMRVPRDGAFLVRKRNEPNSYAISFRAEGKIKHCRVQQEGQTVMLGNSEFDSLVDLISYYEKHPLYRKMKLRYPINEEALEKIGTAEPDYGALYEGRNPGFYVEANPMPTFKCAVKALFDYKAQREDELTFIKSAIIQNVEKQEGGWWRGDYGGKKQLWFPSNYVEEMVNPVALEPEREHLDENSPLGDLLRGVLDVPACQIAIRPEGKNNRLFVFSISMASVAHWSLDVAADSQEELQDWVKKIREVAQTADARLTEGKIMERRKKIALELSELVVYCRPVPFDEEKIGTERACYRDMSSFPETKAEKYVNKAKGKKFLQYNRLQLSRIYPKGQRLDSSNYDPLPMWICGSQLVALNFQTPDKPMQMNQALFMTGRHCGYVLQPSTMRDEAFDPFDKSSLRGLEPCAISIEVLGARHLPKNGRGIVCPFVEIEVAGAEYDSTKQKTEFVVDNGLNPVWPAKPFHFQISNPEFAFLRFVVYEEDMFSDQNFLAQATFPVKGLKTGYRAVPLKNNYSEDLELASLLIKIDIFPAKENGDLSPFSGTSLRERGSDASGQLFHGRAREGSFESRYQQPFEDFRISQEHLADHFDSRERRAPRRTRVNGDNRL
PLCb3 inh: blocks human PLC-beta3 enzyme activity. Q01970. Purified PLC-beta3, fluorogenic substrate, fluorescence. inhibition, % at 12.2 µM. actives 0.18% (n = 370,000). AID 720704; in the data active = inhibition above about 11%
ADAM10 inh: inhibits human ADAM10; inhibition, % at 7 µM; AID 720582; O14672; recombinant ADAM10, EDANS/DABCYL FRET peptide cleavage, 3 h; actives 0.62% (n = 370,000);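 active = inhibition above a per-campaign cutoff equal to the mean of compounds falling between control-based bounds plus 3 SD, cut at about 20% in these data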
ADAM17 inh: ADAM17 inhibition, QFRET primary screen; P78536; recombinant ADAM17, EDANS/DABCYL FRET peptide cleavage; inhibition, % at 6.95 µM; actives 0.83% (n = 370,000); AID 720648;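 active = inhibition above the mean of compounds lying between control limits plus 3 SD, set per campaign, cut at about 8.5% in these data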
proKLK7 act: activates the human kallikrein-7 zymogen | P49862 | AID 652039 | purified proKLK7, EDANS-DABCYL substrate fluorescence; 100% is mature enzyme control, 0% vehicle | activation, % at 7 µM | actives 0.9% (n = 370,000);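 active = activation above the mean of all tested compounds plus 3 SD, computed per campaign excluding outliers beyond control limits, cut at about 13% in these data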
ADAM10 ctr: counter-screen for ADAM17 exosite inhibitors: inhibitors of human ADAM10; shares compounds with ADAM17 inh; recombinant ADAM10, EDANS/DABCYL FRET peptide cleavage, 3 h; inhibition, % at 6.95 µM; actives 47% (n = 2,900); AID 743256;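 active = mean inhibition over the triplicate runs exceeds the activity threshold set in the earlier primary screen, cut at about 20% in these data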
ADAM17 confirm: human ADAM17 inhibition, confirmation | recombinant ADAM17, EDANS/DABCYL QFRET peptide cleavage | shares compounds with ADAM17 inh | inhibition, % at 6.95 µM | actives 65% (n = 2,900) | AID 743257;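 active = mean inhibition across replicates above the hit cutoff set in the primary screen, cut at about 8.5% in these data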
Each line names hits and unclear results; the compound was inactive in the other large screens (follow-up assays come after a bar, where shown).

CCC(=O)c1ccc(OCC(=O)OCC(=O)NC2CCCCCCC2)cc1	ADAM17 inh 9.5 | ADAM10 ctr inactive | ADAM17 confirm 8.8
O=C(NCc1c(F)cccc1F)C1C2C=CC3(CN(Cc4ccccc4)C(=O)C13)O2 (stereo not drawn)	none
C[C@H](NC(=O)c1nc[nH]c1C(=O)N[C@@H](CCCCNC(=O)OC(C)(C)C)C(=O)OC(C)(C)C)C(=O)OC(C)(C)C	none
O=C(Oc1ccccc1-c1nnco1)c1ccc(Cl)cc1	ADAM17 inh 9.7 | ADAM10 ctr inactive | ADAM17 confirm inactive
Cc1cccn2c(=O)c3cc(C(=O)NC4CCCCC4)c(=N)n(CCN4CCOCC4)c3nc12	none
COc1cc(OC)cc(C(=O)NNC(=O)CNC(=O)c2cccs2)c1	ADAM17 inh 9.2 | ADAM10 ctr inactive | ADAM17 confirm inactive
Nc1[nH]c(C(=O)c2ccccc2)c(-c2ccc(Cl)cc2F)c1C(=O)NCCc1c[nH]c2ccccc12	none
Cc1ccc(CNC(=O)C(=O)NCC2OCCN2S(=O)(=O)c2ccc(C)cc2)cc1 (stereo not drawn)	ADAM17 inh 10.8 | ADAM10 ctr inactive | ADAM17 confirm inactive
Cc1ccc(S(=O)(=O)N(C(=O)c2ccncc2)c2ccc(OC(=O)c3ccncc3)c3ccccc23)cc1	ADAM17 inh 8.9 | ADAM10 ctr 37.0 | ADAM17 confirm 19.4
S=c1[nH]nc(COc2ccc(Cl)cc2)n1C1CCCCC1	ADAM17 inh 11 | ADAM10 ctr inactive | ADAM17 confirm inactive
Cc1csc(NC(=O)CCn2c(=O)oc3ccc(Cl)cc32)n1	ADAM17 inh 8.7 | ADAM10 ctr inactive | ADAM17 confirm inactive
Cc1ccc(-c2nc(SCC(=O)Nc3cc(S(=O)(=O)N4CCCCC4)ccc3Cl)n[nH]2)cc1	ADAM17 inh 14 | ADAM10 ctr 32 | ADAM17 confirm 14
CC(C)(C)OC(=O)NCCc1ccccc1/C=C/S(=O)(=O)NC1CCCC1	none
CCC(C)Sc1ccc([C@@H]2[C@@H]3C(=O)N(CC)C(=O)[C@@H]3[C@]3(C(=O)OC)CCCCN23)cc1OC (stereo partly drawn)	ADAM17 inh 9.2 | ADAM10 ctr inactive | ADAM17 confirm inactive
COc1ccc(/C=C(/C#N)S(=O)(=O)c2ccc(C)cc2)cc1	none
O=C1c2cccc(OCC(=O)N3CCCc4ccccc43)c2CCN1Cc1ccc(Br)cc1	ADAM17 inh 9.7 | ADAM10 ctr inactive | ADAM17 confirm 12
COc1ccc(C(=O)CC(=O)Nc2ccc([N+](=O)[O-])cc2)cc1	ADAM17 inh 9.5 | ADAM10 ctr 25 | ADAM17 confirm 12
CCCSc1nsc(NC(=O)CCC)n1	ADAM17 inh 9.2 | ADAM10 ctr inactive | ADAM17 confirm inactive
COc1ccc(Nc2nc(N)nc(CSC(=S)N3CCCCC3C)n2)cc1 (stereo not drawn)	ADAM17 inh 9.7 | ADAM10 ctr inactive | ADAM17 confirm 10
Cc1ccc(Nc2ncnc3sc(C)c(C)c23)cc1C	ADAM17 inh 9.1 | ADAM10 ctr inactive | ADAM17 confirm inactive
CC1/C(=N/O)CC(c2ccccc2)NC1c1ccccc1 (stereo not drawn)	none
O=C(NN=Cc1cccc(O)c1O)c1ccccc1	none
CC1CCCN(S(=O)(=O)c2ccc(NC(=O)Cn3nnc(-c4ccccc4F)n3)cc2)C1 (stereo not drawn)	ADAM17 inh 10 | ADAM10 ctr inactive | ADAM17 confirm 11
Cc1cc(O)c(-c2cc(C(=O)NCCc3ccc(S(N)(=O)=O)cc3)[nH]n2)cc1C	none
Cn1c(=O)c2c(nc(CN3CCN(CCO)CC3)n2Cc2cccc3ccccc23)n(C)c1=O	none
C#CCNC(=O)C[C@H]1C(=O)N(CCCOC)C2=CCCCC[C@]21C(=O)OC	none
Cc1cc(=O)[nH]c(SCc2cccc3cccnc23)n1	none
O=C(Nc1nccs1)c1cc2sccc2n1Cc1ccc(F)cc1	none
O=C(O)c1ccc(N=c2oc3cc(O)ccc3cc2C(=O)NCc2ccccc2)cc1	none
C[C@@]12C(=O)Nc3ccccc3C(=O)N1[C@H]1c3cc(Br)ccc3OC[C@@H]1[C@@H]2c1ccccc1	ADAM17 inh 8.6 | ADAM10 ctr 20 | ADAM17 confirm 11
Cc1c(O)c(CN2CCCCC2)cc2c1oc(=O)c1ccccc12	none
CCC[C@H]1[C@@H](OC(=O)NCc2ccc(OC)c(OC)c2)CC[C@@]23CCCN2C(=O)CCC[C@@H]13	none (no result: proKLK7 act)
CC(C)C[C@H]1CN([C@@H](CC(C)C)CN2CCCC2CN2C(=S)NC[C@@H]2Cc2ccccc2)C(=S)N1CC1CCCCC1 (stereo partly drawn)	none
COc1ccc(NC(=O)CN(C)C(=O)/C=C/c2cn(-c3ccccc3)nc2-c2ccc(C)cc2)cc1	ADAM17 inh 12.7 | ADAM10 ctr inactive | ADAM17 confirm 10.2
COc1cccc(CN(C)C(=O)c2cc(COc3ccc(-n4cncn4)cc3)on2)c1	ADAM17 inh 8.7 | ADAM10 ctr inactive | ADAM17 confirm inactive
CN(CC(O)CON=C1c2ccccc2-c2ccccc21)S(=O)(=O)c1ccc(Br)cc1 (stereo not drawn)	ADAM17 inh 8.8 | ADAM10 ctr 23 | ADAM17 confirm 14
COc1ccc(C#Cc2cccc(-c3nc(C(=O)NCCCN4CCOCC4)cc4c3[C@H](CCO)N(S(=O)C(C)(C)C)C4)c2)cc1OC (stereo partly drawn)	none
Cc1cnc(NC(=O)Nc2ccc(Cl)cc2)s1	none
C=CCSC1=C(C#N)C(c2ccccc2Cl)C(C(=O)c2cccs2)C(O)(C(F)(F)F)N1 (stereo not drawn)	ADAM17 inh 8.6 | ADAM10 ctr inactive | ADAM17 confirm inactive
CN(c1cccnc1)c1ccc(NC(=O)CCc2c[nH]c3ccccc23)cc1Br	none
CC(C)C1Nc2c(O)cc(Cl)c([N+](=O)[O-])c2C2C=CCC21 (stereo not drawn)	ADAM17 inh 15 | ADAM10 ctr 21 | ADAM17 confirm 14
COC(=O)[C@@]1(Cc2ccc(F)cc2)[C@H]2c3cc(C(=O)N(C)C)n(Cc4ccccc4)c3C[C@H]2CN1C(=O)c1ccccc1	ADAM17 inh 9.4 | ADAM10 ctr inactive | ADAM17 confirm inactive
O=C(Nc1ccc2c(c1)OCCO2)Nc1ccc2c(c1)OCO2	none
N#Cc1c(-c2ccccc2)c(-c2ccccc2)nn(CC(=O)NNC(=O)Nc2ccc(Cl)cc2)c1=O	ADAM17 inh 14.1 | ADAM10 ctr 23.1 | ADAM17 confirm 19.4
CCc1ccc(NC(=O)C2=CC(c3ccc(OC)cc3)=NS(=O)(=O)N2C)cc1	ADAM17 inh 9.2 | ADAM10 ctr 24 | ADAM17 confirm 15
